# Compound activity (PubChem BioAssay)
# HIF activator = HIF pathway transcriptional activation; U2OS HRE-luciferase reporter, luminescence; normalized: DMSO 0%, desferrioxamine 100%; activation, % at 7.5 µM (by protocol); actives 0.32% (n = 300,000);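 active = mean activation of at least 10% of the iron chelator positive control signal, with at least half of replicates also reaching 10%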
# SMARCA2 act = increases SMARCA2 function in MMTV reporter cells; MG213 cells, MMTV-luciferase reporter, dexamethasone, overnight; activation, % at 9.1 µM; actives 1% (n = 370,000); in the data active = activation above about 7.8%
# GAA850 FXN act = frataxin GAA850 promoter activation; HEK293 lucGAA850 FXN promoter luciferase reporter, 24 h; percent of 10 µM SAHA response; AID 540364; actives 0.56% (n = 360,000); activation, % at 6 µM;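 active = activation above the average of all compounds screened plus 3 SD, cutoff fixed separately per campaign, cut at about 7.5% in these data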
# Hsp70 activator = Hsp70 transcriptional activation, primary screen; activation, % at 10 µM; actives 0.04% (n = 200,000); HeLa Hsp70 promoter luciferase reporter, luminescence; scaled: vehicle 0, proteasome-inhibitor control 100%;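 active = activation above the mean across all tested compounds plus 3 SD, cutoff set per campaign, cut at about 5.5% in these data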
# GalR3 antag = antagonists of human GalR3 | O60755 | HEK293 GalR3-CNG cAMP membrane potential fluorescence; galR3 body fused to GalR1 C-terminus | inhibition, % at 3 µM | actives 0.44% (n = 360,000) | AID 651719;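 active = inhibition above the screen-wide average plus 3 SD, cut at about 13% in these data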;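 note: forskolin and galanin both at EC90 stimulate the cells; cAMP rise reported by CNG channel membrane potential dye signal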
# Target sequence (O60755 1-299 limits assumed): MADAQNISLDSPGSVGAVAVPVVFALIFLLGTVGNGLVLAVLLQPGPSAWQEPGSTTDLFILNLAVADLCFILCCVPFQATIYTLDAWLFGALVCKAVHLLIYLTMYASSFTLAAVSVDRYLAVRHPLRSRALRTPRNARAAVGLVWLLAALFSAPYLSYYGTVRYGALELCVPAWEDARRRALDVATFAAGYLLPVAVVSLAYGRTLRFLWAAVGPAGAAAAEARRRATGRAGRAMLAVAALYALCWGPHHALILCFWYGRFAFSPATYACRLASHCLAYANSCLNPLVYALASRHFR
# GalR3 antag conf = GalR3 (human) antagonism, confirmation; shares compounds with GalR3 antag; HEK293 GalR3 CNG cAMP biosensor, membrane potential fluorescence; galR3 fused to GalR1 carboxy tail; challenged with forskolin and galanin at EC90; inhibition, % at 3 µM; actives 59% (n = 1,600); AID 652245;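 active = inhibition above the primary screen's cutoff, the mean inhibition of all screened compounds plus 3 SD, cut at about 13% in these data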
# HEK-CNG parental = parental cell agonism counter-screen for GalR3 antagonists | shares compounds with GalR3 antag | HEK293-CNG parental cells, cAMP membrane potential fluorescence; normalised: DMSO wells 0%, forskolin wells 100% | activation, % at 3 µM | actives 10% (n = 1,600) | AID 652268; in the data active = activation above about 1.3%
# SMARCA2 conf = SMARCA2 activation, confirmation screen; shares compounds with SMARCA2 act; MG213 cells, MMTV-luciferase with dexamethasone, luminescence, overnight; MG213 cells expressing E1A, Rb sequestered; DMSO wells 0%, reference activator 100%; activation, % at 9.1 µM; actives 30% (n = 3,500);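 active = activation above its plate's cutoff, the mean activation of tested wells plus 3 SD, cut at about 7.9% in these data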
# GAL4-VP16 Luc = GAL4-VP16 reporter activation counter-screen. shares compounds with SMARCA2 act. HEK293 GAL4-VP16 pG5luc reporter, luciferase luminescence; scaled: DMSO wells 0%, SAHA wells 100%. activation, % at 9.1 µM. actives 41% (n = 3,500). AID 686939;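 active = activation above the solvent-only control well mean plus 3 SD, averaged across control plates, cut at about 5.2% in these data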
# Numbers stand for hits; 0 = inactive; - = no result given. Hits are enriched below; roughly 2.2% of the tested compounds scored in any of these assays.
SMILES,HIF activator,SMARCA2 act,GAA850 FXN act,Hsp70 activator,GalR3 antag,GalR3 antag conf,HEK-CNG parental,SMARCA2 conf,GAL4-VP16 Luc
CC(C)(C)c1ccc(S(=O)(=O)N2CCC(C(=O)NCC3COCCO3)CC2)cc1 (stereo not given),-,0,-,-,-,-,-,-,-
COc1cccc(-c2cc(NC=O)c3ncc(-c4ccc(OC)c(OC)c4)n3c2)c1,-,12.0,0,-,37.7,39.3,0,10.8,0
COc1ccc(-c2cc(NC=O)c3ncc(-c4ccc(OC)c(OC)c4)n3c2)c(OC)c1,-,11.3,0,-,44.4,24.8,0,17.4,11.4
CCc1ccc(CN2CCC(Oc3ccc(C(=O)N4CCCC4)cc3)CC2)cc1,0,0,0,-,0,-,-,-,-
Cc1ccccc1C(=O)N1CCC(Oc2cccnc2)CC1,-,0,-,-,-,-,-,-,-
CCCCCC(O)C=CC1C(O)CC(O)C1CC=CCCCC(=O)O (stereo not given),-,0,0,-,96,95,0,-,-
COc1ccc(-c2cnc3c(NC=O)cc(-c4cccc(NS(C)(=O)=O)c4)cn23)cc1OC,-,35.6,0,-,58.8,42.7,0,35.5,7.8
O=C(O)c1cn(Cc2ccccc2)c2ccccc2c1=O,0,0,0,0,0,-,-,-,-
O=c1c2ccccc2n(Cc2ccc(Cl)cc2)c(=O)n1Cc1ccco1,0,0,0,0,0,-,-,-,-
Cc1ccc(OCC(=O)OCC(=O)Nc2sccc2C(N)=O)cc1C,0,0,0,0,27,0,0,-,-
COc1ccc2oc(C)c(C(=O)Cn3ccnc3)c2c1,0,0,0,0,15,0,0,-,-
CCOc1ccccc1Nc1cc2n(c(=O)n1)CCc1cc(OC)c(OC)cc1-2,0,12.1,0,-,52.5,66.7,0,8.8,7.8
C/C(C=NNC(=O)CSc1nnc(-c2ccc(Cl)cc2)n1-c1ccc(C)cc1)=C\c1ccccc1,-,0,-,-,-,-,-,-,-
O=S1(=O)c2ccc(N3CCN(Cc4ccccc4F)CC3)cc2Oc2ccccc2CN1Cc1cn(Cc2ccc(C(F)(F)F)cc2)nn1,-,0,-,-,-,-,-,-,-
COc1ccc(N(CC(=O)Nc2ccccc2C)S(=O)(=O)c2c(C)[nH]c(=O)[nH]c2=O)cc1,0,0,0,-,14,0,0,-,-
COc1ccc(-c2cnc3c(NC=O)cc(-c4ccccc4)cn23)cc1OC,-,13.7,0,-,44.2,14.8,0,10.1,6.1
CCCC(=O)OC[C@H]1CN([C@H](C)c2ccccc2)S(=O)(=O)c2c(F)cccc2O1,-,0,-,-,0,-,-,-,-
CCCC(=O)Nc1nnc(-c2ccc3c(c2)OCCO3)o1,0,10.3,0,0,13.7,0,0,0,0
Cc1cc(/C=C2/SC(=S)N(c3cccc(Cl)c3)C2=O)c(C)n1-c1cccnc1,0,0,0,0,90,15,0,-,-
CCOC(=O)C1=C(C(=O)OCC)C2N(Cc3ccc(C#N)cc3)c3ccccc3[C@@]23C[C@@H](C(=O)OC)N(S(=O)(=O)c2c(C)noc2C)C3=N1 (stereo not given in full),-,0,-,-,0,-,-,-,-
COc1ccc(-c2cnc3c(NC=O)cc(-c4ccc(F)cc4)cn23)cc1OC,-,15.0,0,-,15.1,21.1,0,13.8,6.3
COC(=O)/C=C1\C(=O)N(c2nc3ccc(OC)cc3s2)C(=S)N1c1ccc(F)cc1,0,-,-,0,-,-,-,-,-
CCCOC(=O)c1ccc(NC(=O)COC)cc1,0,0,0,0,0,-,-,-,-
Cc1cccc(NC(=O)Nc2c(-c3ccc(C(F)(F)F)cc3)nc3ncccn23)c1,-,0,-,-,-,-,-,-,-
CCOC(=O)CCCCCC(=O)Nc1ccc2c(c1)C(=O)N([C@H](C)CO)C[C@@H](C)[C@@H](CN(C)S(=O)(=O)c1ccc(C)cc1)OCCCC[C@H](C)O2,-,0,-,-,0,-,-,-,-
CC(C)Cn1c(/C=C/c2ccccc2)nc2ccccc21,0,0,0,0,0,-,-,-,-
COCCNC(=O)Cn1c(=O)n(Cc2ccc(C(=O)NCc3ccco3)cc2)c(=O)c2ccccc21,0,0,0,0,0,-,-,-,-
O=C1c2ccccc2C(=O)N1CCC#Cc1ccc2cc(CCO)oc(=O)c2c1,-,0,0,-,13.2,0,0,-,-
